Laboratory results reported in PubChem BioAssay AID1159580 (chemical genetic matrix, 2015).
About 2,000 (36%) of roughly 5,500 compounds were called active. About 18% were inconclusive and are not listed. Rule as the data show it: active = normalized growth mostly below about 0.91 (no sharp cut-off); inconclusive = no clear call, values can overlap the other calls; inactive = mostly above about 0.92. The list shows a part of the results.

Experiment: chemical genetic growth profiling, strain panel (AID 1159580);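 also: tested at 20 µM; growth read once vehicle control cultures reached saturation at 30 °C; 1 = growth at the plate median or of vehicle wells; lower values mean less growth of the strain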
Settings: growth OD
[1] = S. cerevisiae deletion strains, locus YHR030C, strain SLT2, stronger effect = lower value
[2] = S. cerevisiae deletion strains, locus YHR079C, strain IRE1, stronger effect = lower value
[3] = S. cerevisiae deletion strains, locus YJL095W, strain BCK1, stronger effect = lower value
[4] = S. cerevisiae deletion strains, locus YJR066W, strain TOR1, stronger effect = lower value
[5] = S. cerevisiae deletion strains, locus YLR113W, strain HOG1, stronger effect = lower value
[6] = S. cerevisiae deletion strains, locus YNL183C, strain NPR1, stronger effect = lower value
[7] = S. cerevisiae deletion strains, locus YOR231W, strain MKK1, stronger effect = lower value
[8] = S. cerevisiae deletion strains, locus YPL256C, strain CLN2, stronger effect = lower value
[9] = S. cerevisiae deletion strains, locus YAL040C, strain CLN3, stronger effect = lower value
[10] = S. cerevisiae deletion strains, locus YCL061C, strain MRC1 (second series), stronger effect = lower value
[11] = S. cerevisiae deletion strains, locus YDR363W, strain ESC2, stronger effect = lower value
[12] = S. cerevisiae deletion strains, locus YER002W, strain NOP16, stronger effect = lower value
[13] = S. cerevisiae deletion strains, locus YJR075W, strain HOC1, stronger effect = lower value
[14] = S. cerevisiae deletion strains, locus YMR263W, strain SAP30, stronger effect = lower value
[15] = S. cerevisiae deletion strains, locus YMR307W, strain GAS1, stronger effect = lower value
[16] = S. cerevisiae deletion strains, locus YNL175C, strain NOP13, stronger effect = lower value
[17] = S. cerevisiae deletion strains, locus YNL197C, strain WHI3, stronger effect = lower value
[18] = S. cerevisiae deletion strains, locus YNL224C, strain SQS1, stronger effect = lower value
[19] = S. cerevisiae deletion strains, locus YNL322C, strain KRE1, stronger effect = lower value
[20] = S. cerevisiae deletion strains, locus YOR083W, strain WHI5 (second series), stronger effect = lower value
[21] = S. cerevisiae deletion strains, locus YPL055C, strain LGE1, stronger effect = lower value
[22] = S. cerevisiae deletion strains, locus YPL241C, strain CIN2, stronger effect = lower value
[23] = S. cerevisiae deletion strains, locus YAL013W, strain DEP1, stronger effect = lower value
[24] = S. cerevisiae deletion strains, locus YGR078C, strain PAC10, stronger effect = lower value
[25] = S. cerevisiae deletion strains, locus YNL153C, strain GIM3, stronger effect = lower value
[26] = S. cerevisiae deletion strains, locus YDL101C, strain DUN1, stronger effect = lower value

Measured: normalized growth

NC(=O)CCCCC1CCSS1 (stereo not given)
inactive: [1] 1.02 | [2] 0.976 | [3] 1.01 | [4] 0.955 | [5] 1.02 | [6] 0.966 | [7] 0.986 | [8] 1.01

COc1ccc2c(c1)[C@@]13CCCC[C@H]1[C@@H](C2)NCC3
inactive: [9] 0.998 | [10] 0.997 | [11] 0.951 | [12] 1.02 | [13] 0.988 | [14] 0.992 | [15] 0.973 | [16] 0.996 | [17] 1.03 | [18] 1.01 | [19] 0.991 | [20] 1 | [21] 0.983 | [22] 1

OCC1NCC(O)C(O)C1O (stereo not given)
inactive: [23] 1.02 | [9] 1.02 | [10] 1.01 | [11] 1.04 | [12] 1.01 | [24] 1 | [14] 1.01 | [15] 1.01 | S. cerevisiae deletion strains, locus YNL128W, strain TEP1, stronger effect = lower value 1.02 | [25] 1.02 | [16] 1.02 | [17] 1.01 | [18] 0.998 | [20] 1

Cc1c(-c2ccnc(N)n2)nnn1-c1ccc(Cl)cc1Cl
inactive: [23] 1 | S. cerevisiae deletion strains, locus YBR229C, strain ROT2, stronger effect = lower value 0.974 | [26] 0.981 | S. cerevisiae deletion strains, locus YDR150W, strain NUM1, stronger effect = lower value 1.03 | S. cerevisiae deletion strains, locus YEL061C, strain CIN8, stronger effect = lower value 0.959 | [24] 0.985 | [1] 0.732 | S. cerevisiae deletion strains, locus YHR087W, strain rtc3, stronger effect = lower value 0.959 | S. cerevisiae deletion strains, locus YJL187C, strain SWE1, stronger effect = lower value 1.01 | S. cerevisiae deletion strains, locus YJR043C, strain POL32, stronger effect = lower value 1.01 | [13] 0.967 | S. cerevisiae deletion strains, locus YKL190W, strain CNB1, stronger effect = lower value 1.01 | S. cerevisiae deletion strains, locus YLR039C, strain RIC1, stronger effect = lower value 0.936 | S. cerevisiae deletion strains, locus YLR058C, strain SHM2 (second series), stronger effect = lower value 0.989 | S. cerevisiae deletion strains, locus YLR085C, strain ARP6, stronger effect = lower value 0.885 | S. cerevisiae deletion strains, locus YLR262C, strain YPT6, stronger effect = lower value 0.932 | S. cerevisiae deletion strains, locus YML094W, strain GIM5, stronger effect = lower value 0.988 | S. cerevisiae deletion strains, locus YMR219W, strain ESC1, stronger effect = lower value 1 | [14] 0.98 | [25] 0.991 | S. cerevisiae deletion strains, locus YNL298W, strain CLA4 (second series), stronger effect = lower value 0.973 | [19] 1.01 | S. cerevisiae deletion strains, locus YNR030W, strain Alg12, stronger effect = lower value 0.975 | S. cerevisiae deletion strains, locus YOL006C, strain TOP1, stronger effect = lower value 0.921 | [21] 1.08 | [22] 0.957 | S. cerevisiae deletion strains, locus YPR135W, strain CTF4, stronger effect = lower value 0.687 | S. cerevisiae strains, strain wild type, stronger effect = lower value 0.992

O=c1c(Cl)c(-n2cccn2)cnn1-c1ccc(Cl)cc1Cl
active: [1] 0.71 | [5] 0.691 | [8] 0.831
inactive: S. cerevisiae deletion strains, locus YAR019C, strain CDC15, stronger effect = lower value 0.93 | S. cerevisiae deletion strains, locus YBL105C, strain PKC1, stronger effect = lower value 0.948 | S. cerevisiae deletion strains, locus YBR135W, strain CKS1, stronger effect = lower value 0.943 | S. cerevisiae deletion strains, locus YBR136W, strain MEC1, stronger effect = lower value 0.949 | S. cerevisiae deletion strains, locus YBR160W, strain CDC28, stronger effect = lower value 0.96 | S. cerevisiae deletion strains, locus YDL017W, strain CDC7, stronger effect = lower value 0.95 | S. cerevisiae deletion strains, locus YDL028C, strain MPS1, stronger effect = lower value 0.954 | [26] 0.985 | S. cerevisiae deletion strains, locus YDL108W, strain KIN28, stronger effect = lower value 0.962 | S. cerevisiae deletion strains, locus YDL132W, strain cdc53, stronger effect = lower value 0.95 | S. cerevisiae deletion strains, locus YDL214C, strain PRR2, stronger effect = lower value 0.906 | S. cerevisiae deletion strains, locus YDR052C, strain DBF4, stronger effect = lower value 0.93 | S. cerevisiae deletion strains, locus YDR054C, strain cdc34, stronger effect = lower value 0.913 | S. cerevisiae deletion strains, locus YDR226W, strain ADK1, stronger effect = lower value 0.974 | S. cerevisiae deletion strains, locus YDR477W, strain SNF1, stronger effect = lower value 0.893 | S. cerevisiae deletion strains, locus YER123W, strain YCK3, stronger effect = lower value 0.722 | S. cerevisiae deletion strains, locus YER133W, strain GLC7, stronger effect = lower value 0.909 | S. cerevisiae deletion strains, locus YFL009W, strain cdc4, stronger effect = lower value 0.955 | S. cerevisiae deletion strains, locus YFL029C, strain CAK1, stronger effect = lower value 0.916 | S. cerevisiae deletion strains, locus YFR003C, strain YPI1, stronger effect = lower value 0.953 | S. cerevisiae deletion strains, locus YFR019W, strain FAB1, stronger effect = lower value 0.956 | S. cerevisiae deletion strains, locus YFR028C, strain CDC14, stronger effect = lower value 0.965 | S. cerevisiae deletion strains, locus YGR040W, strain KSS1, stronger effect = lower value 0.883 | S. cerevisiae deletion strains, locus YGR052W, strain FMP48, stronger effect = lower value 0.902 | S. cerevisiae deletion strains, locus YGR092W, strain DBF2, stronger effect = lower value 0.539 | [2] 0.768 | S. cerevisiae deletion strains, locus YHR082C, strain KSP1, stronger effect = lower value 0.988 | S. cerevisiae deletion strains, locus YHR205W, strain SCH9, stronger effect = lower value 1.02 | S. cerevisiae deletion strains, locus YIL147C, strain SLN1, stronger effect = lower value 0.955 | [3] 0.823 | S. cerevisiae deletion strains, locus YJL128C, strain PBS2, stronger effect = lower value 0.94 | S. cerevisiae deletion strains, locus YJL157C, strain FAR1, stronger effect = lower value 0.864 | S. cerevisiae deletion strains, locus YJR016C, strain ILV3, stronger effect = lower value 0.932 | S. cerevisiae deletion strains, locus YJR066W, strain TOR1 (second series), stronger effect = lower value 0.726 | [4] 0.901 | S. cerevisiae deletion strains, locus YKL048C, strain ELM1, stronger effect = lower value 0.979 | S. cerevisiae deletion strains, locus YKL067W, strain YNK1, stronger effect = lower value 0.903 | S. cerevisiae deletion strains, locus YKL101W, strain HSL1, stronger effect = lower value 0.951 | S. cerevisiae deletion strains, locus YKL193C, strain SDS22, stronger effect = lower value 0.936 | S. cerevisiae deletion strains, locus YKL203C, strain TOR2, stronger effect = lower value 0.909 | S. cerevisiae deletion strains, locus YLR133W, strain CKI1, stronger effect = lower value 0.943 | S. cerevisiae deletion strains, locus YLR403W, strain SFP1, stronger effect = lower value 0.92 | S. cerevisiae deletion strains, locus YML070W, strain DAK1, stronger effect = lower value 0.917 | S. cerevisiae deletion strains, locus YMR001C, strain CDC5, stronger effect = lower value 0.917 | S. cerevisiae deletion strains, locus YMR205C, strain PFK2 (second series), stronger effect = lower value 0.926 | S. cerevisiae deletion strains, locus YMR277W, strain FCP1, stronger effect = lower value 0.941 | S. cerevisiae deletion strains, locus YNL006W, strain LST8, stronger effect = lower value 0.934 | S. cerevisiae deletion strains, locus YNL020C, strain ARK1, stronger effect = lower value 0.914 | S. cerevisiae deletion strains, locus YNL161W, strain CBK1, stronger effect = lower value 0.931 | [6] 0.857 | S. cerevisiae deletion strains, locus YNL207W, strain RIO2, stronger effect = lower value 0.968 | S. cerevisiae deletion strains, locus YNL222W, strain SSU72, stronger effect = lower value 0.949 | S. cerevisiae deletion strains, locus YNL307C, strain MCK1 (second series), stronger effect = lower value 0.901 | S. cerevisiae deletion strains, locus YOL078W, strain AVO1, stronger effect = lower value 0.928 | S. cerevisiae deletion strains, locus YOL136C, strain PFK27, stronger effect = lower value 0.951 | S. cerevisiae deletion strains, locus YOR061W, strain CKA2, stronger effect = lower value 0.93 | S. cerevisiae deletion strains, locus YOR119C, strain RIO1, stronger effect = lower value 0.947 | [7] 0.842 | S. cerevisiae deletion strains, locus YOR329C, strain SCD5, stronger effect = lower value 0.943 | S. cerevisiae deletion strains, locus YPL031C, strain PHO85, stronger effect = lower value 0.862 | S. cerevisiae deletion strains, locus YPL153C, strain RAD53, stronger effect = lower value 0.84 | S. cerevisiae deletion strains, locus YPL204W, strain HRR25, stronger effect = lower value 0.903 | S. cerevisiae deletion strains, locus YPL209C, strain IPL1, stronger effect = lower value 0.954 | S. cerevisiae deletion strains, locus YPR025C, strain CCL1, stronger effect = lower value 0.947 | S. cerevisiae deletion strains, locus YPR106W, strain ISR1, stronger effect = lower value 0.986 | S. cerevisiae deletion strains, locus YPR111W, strain DBF20, stronger effect = lower value 0.981 | S. cerevisiae deletion strains, strain NNK1, stronger effect = lower value 0.97 | S. cerevisiae deletion strains, strain TSCII, stronger effect = lower value 0.908
